High-throughput results (PubChem BioAssay)
In the library only some 3.4% were active in any assay of this set; here they are far more common.
HSF1 inh – HSF1 inhibitors in luciferase reporter cells, primary screen, cell-based, NIH3T3, luminescence; NIH3T3-HGL HSE-luciferase, MG132-induced, luminescence 8 h; hits give low values; activity change, negative = inhibition, % at 7.5 µM (by protocol); 0.77% of 300,000 active;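 active means more than half of replicate wells show activity change below -50%, luminescence cut by over half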;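 further: luciferase reports HSF-1 transcriptional activity via heat shock element; 0% = median of DMSO wells and -100% = zero luminescence signal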
Vif imaging – HIV Vif self-association inhibitors, primary screen, imaging, HEK293T, single point; HEK293T cells, Vif self-association by quenched fluorescence, 24 h; inhibition, % at 7.49 µM; 0.35% of 340,000 active; AID 602346, 2012; in the data active means inhibition above about 50%, passing the limit was not always enough
esBAF inh – Bmi1 luciferase reporter increase in mESCs, primary screen, esBAF inhibitor project, mouse ES cells, Bmi1 luciferase knock-in, single point. 24 h; 100% = twice the neutral-well signal. reporter increase, % at 12.5 µM. 2% of 350,000 active; in the data active means activation above about 40%;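 further: 0% = median of the plate's neutral control wells and 100% = double that signal; a rise in the Bmi1 reporter signal indicates esBAF inhibition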
HSF-1 act – HSF-1 activators, primary screen, NIH3T3-HGL cells, MG132 stress, luminescence, single point; NIH3T3-HGL HSF-1 luciferase reporter, 8 h; 100% = twice DMSO control signal; activation, % at 9 µM; 1.7% of 300,000 active; AID 504408, 2011;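 active means mean replicate activation of at least 50% with a set share of replicates each reaching 50%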;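 further: 0% = median of the neutral control wells and 100% = twice that signal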
Active calls of the source: *; . = not tested or not shown.

SMILES	HSF1 inh	Vif imaging	esBAF inh	HSF-1 act
Cc1ccc(-c2cc3nc(C)cc(C)n3n2)cc1	3	-1	60*	12
COc1ccc(OC)c2sc(N3CCc4ccccc4C3)nc12	100	22	.	128*
O=C(Nc1ccc2c(c1)[C@H]1C[C@H](CC(=O)N3CCc4ccccc4C3)O[C@H](CO)[C@H]1O2)C1CCOCC1	.	.	-1	.
C[C@H]1CN([C@@H](C)CO)S(=O)(=O)c2ccc(-c3cccc(C#N)c3)cc2O[C@H]1CN(C)C(=O)c1cccnc1	.	.	-2	.
COc1ccc(CC(=O)Nc2ccc(-c3cn4cccc(C)c4n3)cc2)cc1OC	8	-5	7	35
Cc1ccc(S(=O)(=O)N[C@H]2CC[C@H](CCNC(=O)C3CC3)O[C@H]2CO)cc1	.	.	2	.
COc1cccc(N=CC2=C(O)CC(C)(C)CC2=O)c1	43	-1	.	87*
COc1ccc(C(=O)C2CCCN(Cc3ccc(NC(C)=O)cc3)C2)cc1OC (stereo unspecified)	-72*	0	-7	-76
C[C@@H]1CN([C@@H](C)CO)C(=O)c2ccccc2-c2ccccc2CO[C@@H]1CN(C)C(=O)[C@@H]1CCCN1C	.	.	2	.
O=C(Nc1ccccc1Cl)C(=O)c1cn(CC(=O)N2CCOCC2)c2ccccc12	-6	-1	52*	-12
CCC(=O)N/C(N)=N/c1nc(C)c2cc(OC)ccc2n1	24	13	55*	14
CCCCCN1CC(=O)N2[C@@H](Cc3c([nH]c4ccccc34)C2(C)C)C1=O	-3	1	1	7
CNC[C@H]1OCCCC[C@@H](C)Oc2ccc(NC(=O)Nc3cccc4ccccc34)cc2C(=O)N([C@H](C)CO)C[C@H]1C	.	.	1	.
C=CCNc1cc(C)oc(=O)c1C(=O)CC	5	-7	.	22
Cc1cc2nc(N3CCN(C(=O)c4ccco4)CC3)sc2cc1C	22	-26	69*	42
C[C@@H]1CN([C@H](C)CO)C(=O)c2cc(C#CC3CCCCC3)cnc2O[C@H]1CN(C)S(=O)(=O)c1ccccc1	.	.	-1	.
Cc1ccc(-c2cn3c(n2)SCC3)cc1	14	23	7	3
C[C@H]1CCC(=O)N([C@H](CN=[N+]=[N-])Cc2ccccc2)CC1	-3	59*	4	0
COc1ccccc1/C=C/C=N/n1c(-c2ccccn2)n[nH]c1=S	11	-3	56*	41
c1ccc2c(c1)CCN(c1nc3cc4c(cc3s1)OCCO4)C2	-34	-11	-71	-45
Fc1cc(Br)ccc1COc1ccc(-c2nnco2)cc1	13	-1	55*	39
COc1ccc(S(=O)(=O)Nc2ccc3c(c2)C(=O)N([C@@H](C)CO)C[C@H](C)[C@H](CN(C)C(=O)c2ccccc2)OCCCC[C@H](C)O3)cc1	.	.	1	.
C[C@@H]1CN([C@H](C)CO)C(=O)c2cc(-c3ccccc3F)cnc2O[C@@H]1CN(C)C(=O)C1CCC1	.	.	2	.
O=C(CN1C(=O)c2ccccc2S1(=O)=O)N1CCOCC1	-6	1	-7	7
c1ccc(-n2ncc3c(N4CCC5(CC4)OCCO5)ncnc32)cc1	16	.	55*	26
SMILES	HSF1 inh	Vif imaging	esBAF inh	HSF-1 act
CS(=O)(=O)N(CC(=O)Nc1ccc(CC#N)cc1)c1ccc(C23CC4CC(CC(C4)C2)C3)cc1	48	5	28	60*
O=C(Nc1ccccc1)N1CCOCC1	-6	-3	9	-5
CO[C@@H]1CN(C)C(=O)c2cc(NC(=O)c3cccc(F)c3)ccc2OC[C@H](C)N(C(C)=O)C[C@@H]1C	.	.	-8	.
C[C@H]1CN([C@@H](C)CO)C(=O)c2cccc(NC(=O)Nc3ccc4c(c3)OCO4)c2O[C@@H]1CN(C)S(=O)(=O)c1cccs1	.	.	44*	.
Cc1ccc(-c2cc(-c3ccc(C)cc3O)[nH]n2)cc1	52	-1	36	71*
CN(C)S(=O)(=O)Oc1ccccc1C(=O)Nc1ccc(F)cc1F	1	13	.	11
CN1c2cccc3cccc(c23)N(C)C1(C)C	2	1	-5	-6
O=C(c1cc2cc3ccc(Cl)cc3nc2o1)N1CCCCCC1	21	0	32	26
COc1cccc(NC(=O)N[C@H]2CC[C@@H](CC(=O)N3CCOCC3)O[C@H]2CO)c1	.	.	-2	.
CC(=O)N1CCc2cc(S(=O)(=O)C(C)CC(=O)Nc3ccc(OC(F)(F)F)cc3)ccc21 (stereo unspecified)	-4	-8	45*	7
O=C(Nc1cccc(Cl)c1Cl)c1csc([C@H]2C[C@H](O)[C@@H](CO)O2)n1	.	.	77*	.
O=C(Nc1nccs1)c1ccc(COc2ccccc2)o1	30	-4	52*	56*
Cc1nc2nc(-c3cccs3)[nH]c2cc1Br	29	-6	27	63*
Cc1nc(N)sc1N=Nc1ccc(Br)cc1	3	5	75*	11
CCNC(=O)C[C@H]1CC[C@H]2[C@@H](COC[C@H](O)CN2Cc2ccncc2)O1	.	.	-3	.
C/C(=N\NC1=NCCN1)c1ccc(N)c([N+](=O)[O-])c1	-72*	-5	-3	-75
O=C(Nc1ccc2c(c1)[C@@H]1C[C@@H](CC(=O)N3CCc4ccccc4C3)O[C@H](CO)[C@@H]1O2)C1CCOCC1	.	.	2	.
CCOC(=O)CSc1nc2sc(C)c(C)c2c(=O)[nH]1	15	1	-1	28
CC(=O)c1cccc2c(O)c(C3=Nc4ccccc4C3=O)[nH]c12	33	7	13	62*
Cc1ccc(S(=O)(=O)Nc2cccc3c2O[C@H](CN(C)S(=O)(=O)c2ccc(F)cc2)[C@@H](C)CN([C@H](C)CO)C3=O)cc1	.	.	4	.
Cn1c(CCN2CCN(c3ccc(F)cc3)CC2)nc2cc(NC(=O)c3ccco3)ccc21	4	4	6	8
Cc1sc2nc(C3CC3)nc(SCC(=O)N3CCc4ccccc4C3)c2c1C	17	-9	-9	68*
Cc1c(N=C2SCC(=O)N2/N=C\c2ccc(Br)cc2)c(=O)n(-c2ccccc2)n1C	21	-22	-3	67*
O=C(Nc1ccc(N2CCN(C(=O)c3ccco3)CC2)c(Cl)c1)c1cc2ccccc2o1	-74*	-3	4	-73
Cc1cc(C(=O)N/N=C/c2c(C)nn(-c3ccccc3)c2Cl)n[nH]1	3	71*	52*	-1
Cc1sc2ncnc(N=Nc3c(O)[nH]c4ccccc34)c2c1C	6	-18	52*	8
Cc1cccc2cc(-c3nc4c(C)cccn4c3NCc3ccco3)c(=O)[nH]c12	10	-5	7	12
CN(C)CC(=O)Nc1ccc2c(c1)[C@@H]1C[C@@H](CC(=O)NCc3ccccn3)O[C@H](CO)[C@@H]1O2	.	.	-1	.
O=C(Nc1ccc(Nc2ccccc2)cc1)c1cc([N+](=O)[O-])ccc1Cl	107	-4	0	134*
O=C(OCc1ccc(Cl)c(Cl)c1)c1ccc[nH]1	26	3	50*	38
